Screening results as filed in PubChem BioAssay.
Sampled rows, rich in hits. Any-hit rate of the full collection: about 6.5%.
Vaccinia mCherry: inhibitors of vaccinia virus infection (mCherry reporter signal); Vaccinia virus mCherry reporter infection, fluorescence; Potency, µM (top dose mostly 36.5 µM), most hits filed as inhibitors; 310,000 compounds, 0.63% hits; AID 720579; calls by dose curve; tested in A549 cells; further: nearly all actives have a fitted effect of over 35% in size
Vaccinia Venus: inhibitors of vaccinia virus (Venus reporter); Vaccinia virus Venus reporter expression, fluorescence; Potency, µM (highest dose often 36.5 µM), usual class: inhibitors; 330,000 compounds, 0.46% hits; AID 720580; calls by dose curve; tested in A549 cells; further: nearly all actives have a fitted effect of over 30% in size
MARV entry inh: inhibitors of Marburg virus binding or cell entry; 300,000 compounds, 1.8% hits; Marburg virus pseudotyped entry inhibition, cell reporter; Potency, µM (highest dose often 37.8 µM), usual class: inhibitors; calls by dose curve; tested in HEK293 cells
HCMV antiviral: inhibitors of human cytomegalovirus; AID 1259415; HFF cells, HCMV-luciferase reporter, 72 h; hits give low values; 410,000 compounds, 4.5% hits; activity change, negative = inhibition, % at 57.5 µM; in the data active means activity change below about -60%; inconclusive means no clear call, values can overlap the other calls; inactive means above about -39%
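Human foreskin fibroblasts infected with luciferase-reporter HCMV at MOI 1 PFU/cell, compounds at two doses. Luciferase measured 72 h post infection; normalized to buffer-only basal and Salinomycin (10uM) controls.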
Lassa entry inh: Lassa virus entry inhibition | Lassa virus pseudotype entry inhibition, cell reporter | Potency, µM (top dose mostly 37.9 µM), actives largely listed as inhibitors | 300,000 compounds, 1.2% hits; calls by dose curve; tested in HEK293 cells; further: nearly all actives have a fitted effect of over 50% in size
FMDV inh: foot and mouth disease virus antiviral activity. AID 1159524. FMDV antiviral cell-based qHTS. Potency, µM (top dose mostly 57.9 µM), actives largely listed as inhibitors. 410,000 compounds, 1.2% hits; calls by dose curve; tested in HEK293T cells; further: read-out not given here; nearly all actives have a fitted effect of over 45% in size
Numbers stand for hits; . = inactive; ? = inconclusive; / = not tested or not shown; + = active, no number; ! = not active in a repeat; [ ] = remark or other dose.

SMILES	Vaccinia mCherry	Vaccinia Venus	MARV entry inh	HCMV antiviral	Lassa entry inh	FMDV inh
CCCCCn1c(=O)[nH]c2cc(C(=O)N3CCN(Cc4ccc5c(c4)OCO5)CC3)ccc2c1=O	.	?	?	-76.3	?	?
CCc1ccc(NC(=O)c2ccc(F)c(S(=O)(=O)N3CCN(c4cc(C)ccc4C)CC3)c2)cc1	.	.	/	?	.	.
COc1ccc(CCNC(=O)C2CCCN(c3ncccn3)C2)cc1 (stereo not drawn)	.	.	.	-69	.	.
CCN(CC)S(=O)(=O)c1ccc(N2CCOCC2)c(NC(=O)c2cc3ccccc3o2)c1	.	.	/	-73.1	/	.
Cc1cccc(N2C(=O)C(CC(=O)Nc3ccccc3)N(C3CCCCC3)C2=O)c1 (stereo not drawn)	.	.	.	.	.	.
Cc1n[nH]c(=O)c2c(NC(=O)CSc3nnnn3-c3ccc(O)cc3)oc(C)c12	.	.	?	-67.1	.	.
Cc1sc2ncnc(N3CCC(C(=O)NNC(=O)COc4ccccc4Cl)CC3)c2c1C	?	.	?	.	.	35.5µM
Cc1nc2ccc(-c3nc4ccccc4o3)cc2[nH]1	.	.	.	.	?	.
Cc1ccc(C(=O)N2CCN3C(=O)c4ccccc4C23c2ccc(Cl)cc2)cc1 (stereo not drawn)	/	?	?	-71	?	.
Cc1ccc(-n2nnnc2SC(C)C(=O)Nc2ccccc2-c2ccccc2)cc1 (stereo not drawn)	.	.	.	-61	.	.
Cc1cc(N/N=C/c2cccc(F)c2)nc(NCc2ccccc2)n1	?	?	16µM	.	?	.
CCC(C)NCCOCCOc1ccc(Cl)c2ccccc12 (stereo not drawn)	?	28µM	?	.	?	.
CNS(=O)(=O)c1cccc(C(=O)OCC(=O)c2cc(C)n(CC3CCCO3)c2C)c1 (stereo not drawn)	.	.	?	.	13µM	.
O=C(NN=Cc1ccc(N(CCCl)CCCl)cc1)c1cccc([N+](=O)[O-])c1	.	.	?	.	?	.
COc1cc(NC(=O)Cn2cc(S(=O)(=O)N3CCC(C)CC3)c3ccccc3c2=O)cc(OC)c1OC	.	.	10µM	.	.	.
Cc1cc(C)c(S(=O)(=O)N[C@H]2CC[C@@]34CCCN3C(=O)CCC[C@H]4[C@H]2C)c(C)c1	/	/	/	.	/	/
O=C1CCN(S(=O)(=O)c2ccc(Cl)cc2)C(c2ccccc2)C1 (stereo not drawn)	/	/	/	.	/	/
CCc1cc(-c2[nH]ncc2-c2nc3ccccc3n2C)c(O)cc1O	/	/	/	.	/	.
c1ccc2c(N3CCCC3)nc(-c3ccncc3)nc2c1	/	?	?	.	.	14µM
Cc1cc(C)nc(NS(=O)(=O)c2ccc(NC(=O)c3nc(SC(C)C)ncc3Cl)cc2)n1	.	.	.	.	.	.
COc1ccccc1-c1nnc(Nc2nc3c(OC)cccc3s2)o1	?	.	?	-75.9	?	.
COc1cc2c(cc1OC)n(CC(=O)c1ccc(C)cc1)c(=O)n1nc(CCn3nc(C)cc3C)nc21	.	.	/	.	.	.
O=C(Nc1nc2ccc(F)cc2s1)c1ccc([N+](=O)[O-])o1	?	10µM	/	?	/	.
O=C(Nc1ccc(Cl)c(Cl)c1)Nc1cc(S(=O)(=O)N2CCOCC2)ccc1N1CCCC1	?	?	?	-68	?	.
CCOC(=O)c1c(NC(=S)N2CCCCC2)sc2c1CCN(C(=O)OCC)C2	.	.	?	-97.6	.	.
SMILES	Vaccinia mCherry	Vaccinia Venus	MARV entry inh	HCMV antiviral	Lassa entry inh	FMDV inh
CCN(C(=O)c1cn(-c2cccc(OC)c2)c(=O)c2ccccc12)c1ccccc1C	.	.	/	-70	.	.
C[C@H](NC(=O)[C@@H]1Cc2ccccc2CN1C(=O)OC(C)(C)C)C(=O)NC1CCCCC1	.	.	.	+	.	.
COC(=O)C1=C(C)N=C2S[C@@H](C)C(=O)N2[C@H]1c1cccs1	/	/	.	/	/	/
CCN1CCCC1CNC(=O)c1cc(NC(C)=O)c(N(C)C)cc1OC (stereo not drawn)	/	/	.	-68	.	.
O=C(O)CCCOc1ccc(Cl)cc1Cl	+!	?	/	.	/	.
CCOc1ccc(C2C(=O)N(C3CCCCCC3)CC(=O)N2CCc2ccc(Cl)cc2)cc1OC (stereo not drawn)	.	.	/	?	?	.
COc1cccc(C(=O)Nc2nnc(SCC(=O)NC3CC3)s2)c1	.	.	.	.	.	.
COc1c(Cl)cc(-c2noc(C)c2C(=O)NCc2ccc3c(c2)OCO3)cc1Cl	.	.	.	.	.	.
O=C(Cn1c2ccccc2c(=O)c2ccccc21)N/N=C/c1cc([N+](=O)[O-])ccc1N1CCCCCC1	.	.	?	-73	.	.
CCCC1O[C@@H]2C[C@H]3[C@@H]4CCC5=CC(=O)C=C[C@]5(C)C4[C@@H](O)C[C@]3(C)[C@]2(C(=O)CO)O1 (stereo partly drawn)	/	/	3.2µM	/	/	/
CCOC(=O)C1=C(C)N(c2ccc(C)c(C)c2)C(=O)/C1=C\c1ccco1	/	/	.	.	.	.
CC(C)S(=O)(=O)c1oc(-c2ccc(F)cc2)nc1S(=O)(=O)c1ccccc1	.[7.34 µM]	.[7.34 µM]	?	-97	?	16µM
O=C(NCCc1ccc(Cl)cc1)c1ccc(Nc2nc3ccccc3n3nnnc23)cc1	?	.	?	.	?	?
CCC(=O)N1CCc2cc(S(=O)(=O)CCC(=O)Nc3ccc(OC(F)(F)F)cc3)ccc21	.	.	.	.	.	.
O=C(O)c1ccc(C2Nc3ccccc3-c3nnc(SCc4ccc(Cl)cc4)nc3O2)cc1 (stereo not drawn)	.	.	?	.	.	.
O=C(O)c1ccc(-c2sc(Nc3ccccc3)n[n+]2-c2ccccc2)cc1	.	.	/	.	/	.
Cc1ccc(C(=O)c2c3ccc(C(F)(F)F)cc3[n+]([O-])n2CCCN)cc1	?	?	/	.	/	.
Oc1cccc2ccc(/C=C/c3ccccc3Br)nc12	?	.	?	-87	?	.
CCOc1cc(/C=C2/SC(=Nc3ccccc3)N(Cc3cccnc3)C2=O)ccc1OCC#N	.[1.46 µM]	.	?	-60	?	?
COc1ccc(OC)c([C@@H](O)[C@H](C)N)c1	.	.	/	/	/	.
COc1ccc2c(c1)C(=O)CC2	.	.	/	/	/	/
CC(C)c1ccc(Nc2c(-c3ccccn3)nc3ccccn23)cc1	11µM	?	?	-87	?	?
Cc1cncn1CCc1nc2c3ccccc3nc(SCC(=O)Nc3ccc(F)cc3)n2n1	.	.	/	.	.	.
N=c1n(CCO)c2ccccc2n1CCOc1ccc(F)cc1	.	.	.	.	.	.
Cc1ccc(C(=O)c2c(C)oc3c2C(=O)C(=O)c2ccccc2-3)cc1	/	?	7.9µM	/	7.1µM	?
O=C(Nc1ccc(SC(F)F)cc1)c1ccc2c(=O)n3c(nc2c1)CCC3	/	/	/	-70.3	/	?
Cc1cc(C(=O)COC(=O)c2ccc(O)cc2O)c(C)n1-c1ccccc1	?	?	?	.	11.2µM	.
O=C1NC(=O)C(=Cc2ccc(Sc3ccccc3)o2)C(=O)N1	.[7.34 µM]	.[7.34 µM]	.	.	.	22µM
CCOc1ccccc1NC(=O)CN(c1ccc(C)cc1)S(=O)(=O)c1c(C)noc1C	.	?	?	.	?	?
Cc1cc2c(NCC(C)O)ncnc2s1 (stereo not drawn)	.	.	.	.	.	.
